Active and inactive are the calls of the source. How the source made its calls: active means hit-call score of the fitted dose curve at least 0.9, where 1 is the maximum; inactive means score below 0.9.
What follows are compounds tested against human (CYP19A1), CYP19A1 (gene 1588) (UniProt P11511) (assay: ERF_TW_ENZ_hCYP19A1: Eurofins (ERF) Enzymatic CYP450 LeadHunter Assay for human (CYP19A1)).
Description: ERF_TW_ENZ_hCYP19A1 is a biochemical, single-readout assay that uses extracted gene-proteins in a cell-free assay. Measurements were taken 0.75 hour after chemical dosing in a 96-well plate. See CYP19A1 Human CYP450 Enzymatic Assay, Panlabs.ERF_TW_ENZ_hCYP19A1 is an assay component calculated from the ERF_TW_ENZ_hCYP19A1 assay. It is designed to measure enzyme activity using a type of enzyme reporter as detected by fluorescence intensity with spectrophotometry technology.Data from the assay component ERF_TW_ENZ_hCYP19A1 was analyzed at the assay endpoint, ERF_TW_ENZ_hCYP19A1, in the positive analysis fitting direction relative to DMSO as the negative control and baseline of activity. Using a type of enzyme reporter, loss-of-signal activity can be used to understand changes in enzymatic activity as they relate to gene CYP19A1. To generalize the intended target to other relatable targets, this assay endpoint is annotated to the cyp intended target family, where the subfamily is steroidogenesis-related.
Human recombinant CYP450 19 plus P450 reductase, expressed in baculovirus infected insect BTI-TN-5B1-4 cells is used. Test compound and/or vehicle is preincubated with 4 nM enzyme in phosphate buffer pH 7.4 for 15 minutes at 37C. […] Determination of the amount of dibenzylfluorescein remaining is read spectrofluorimetrically. […]

Sequence of human (CYP19A1), CYP19A1 (gene 1588) (P11511 whole entry, looked up): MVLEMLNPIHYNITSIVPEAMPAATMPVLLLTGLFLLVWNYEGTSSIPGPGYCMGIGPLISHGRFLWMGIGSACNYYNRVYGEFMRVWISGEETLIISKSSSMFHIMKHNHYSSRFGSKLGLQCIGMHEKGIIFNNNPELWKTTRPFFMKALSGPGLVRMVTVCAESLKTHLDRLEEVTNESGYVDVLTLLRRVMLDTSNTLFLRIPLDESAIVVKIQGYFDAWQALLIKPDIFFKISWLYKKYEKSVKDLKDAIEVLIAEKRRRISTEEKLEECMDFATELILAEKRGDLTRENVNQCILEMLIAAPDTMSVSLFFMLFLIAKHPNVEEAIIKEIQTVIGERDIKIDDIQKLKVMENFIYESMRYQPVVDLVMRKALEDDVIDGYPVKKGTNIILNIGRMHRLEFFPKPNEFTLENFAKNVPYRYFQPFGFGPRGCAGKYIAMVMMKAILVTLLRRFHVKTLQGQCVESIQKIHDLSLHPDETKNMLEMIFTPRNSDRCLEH

SMILES	AC50
COc1cc(CCC(=O)CC(=O)CCc2ccc(O)c(OC)c2)ccc1O	5.05 µM (active)

From PubChem BioAssay AID2284073 (EPA ToxCast)
